Hits are enriched below; roughly 7.5% of the tested compounds scored in any of these assays.
RORg inh: ROR gamma (mouse) transcription inhibition; Drosophila S2 Gal4-RORgamma UAS-luciferase reporter, 20 h; actives 5.4% (n = 310,000); Potency, µM (titrated, usually from 53.6 µM), for inactives: at the highest dose activity change, negative = inhibition, actives largely listed as inhibitors; also: potency is read from the fitted curve at half-maximal effect; nearly all actives have a fitted effect of over 60% in size
Target sequence (P51450 whole entry, looked up, the tested form may be a part): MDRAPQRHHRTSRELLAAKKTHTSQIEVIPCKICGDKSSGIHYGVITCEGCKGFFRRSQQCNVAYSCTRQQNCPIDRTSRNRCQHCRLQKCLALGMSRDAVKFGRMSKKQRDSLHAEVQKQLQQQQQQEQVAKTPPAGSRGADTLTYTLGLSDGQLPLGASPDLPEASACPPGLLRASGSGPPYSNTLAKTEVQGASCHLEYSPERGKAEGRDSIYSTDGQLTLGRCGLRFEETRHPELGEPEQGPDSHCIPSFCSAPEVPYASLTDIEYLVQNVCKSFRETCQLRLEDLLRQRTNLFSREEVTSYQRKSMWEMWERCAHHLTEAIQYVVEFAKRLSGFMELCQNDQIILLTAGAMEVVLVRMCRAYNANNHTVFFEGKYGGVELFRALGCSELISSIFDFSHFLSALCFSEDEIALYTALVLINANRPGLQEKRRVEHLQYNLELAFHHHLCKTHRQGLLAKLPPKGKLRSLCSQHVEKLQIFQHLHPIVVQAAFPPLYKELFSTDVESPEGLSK
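Luminescence from a UAS-regulated Photinus luciferase reporter in stably transfected Drosophila Schneider cells is measured; decreased signal marks ROR gamma inhibition. Fusion expression is induced by 700 uM copper sulfate for 20 hr.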
ELG1 repair inh: inhibitors of ELG1-dependent DNA repair in HEK293T cells. HEK293T ELG1-luciferase reporter, luminescence, 16 h; DNA damage induced by 5-fluorouridine. Potency, µM (series often up to 46.1 µM), for inactives: at the highest dose activity change, negative = inhibition, usual class: inhibitors. actives 2.3% (n = 330,000); also: potency is read from the fitted curve at half-maximal effect; nearly all actives have a fitted effect of over 55% in size
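5-Fluorouridine DNA damage + compound/DMSO, 2,000 cells/well, 16 h, 37 °C/5% CO2. ONE-Glo, 30 min RT, luminescence. Readout = decrease in reporter signal.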
B2AR arrestin: recruits beta-arrestin to the human beta2-adrenergic receptor. beta-arrestin recruitment to beta2AR, cell-based reporter. Potency, µM (highest dose often 46.1 µM), for inactives: top-dose activation, usual class: activators. actives 0.02% (n = 330,000);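 also: potency is read from the fitted curve at half-maximal effect; 0% = DMSO controls and full agonism = EC100 isoproterenol or metaproterenol; nearly all actives have a fitted effect of over 65% in size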
TSHR antagonist: blocks TSH signaling through the human TSH receptor | TSHR-expressing cells, TSH-stimulated cAMP HTRF, 2 h; hits give low values | activity change, negative = inhibition, % at 11.5 µM | actives 0.2% (n = 330,000) | AID 504810;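 active = activity change below a set negative limit, meaning inhibition stronger than a set level, cut at about -70% in these data; inconclusive = activity change between two set negative limits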
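Freshly harvested TSHR cells receive pin-tooled compound, then EC80 TSH at 4nM final. After 2 hours at 37 deg C, antibody in lysis buffer and cAMP-d2 are added; 30 minutes at ambient temperature precede the HTRF read.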
Gal4-VP16 FLuc: Gal4-VP16 reporter inhibition counter-screen. Drosophila S2 Gal4-VP16 UAS-luciferase, luminescence, 20 h. Potency, µM (series often up to 53.6 µM), for inactives: top-dose activity, negative = inhibition, usual class: inhibitors. actives 3.5% (n = 310,000);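 also: Gal4-VP16 expression switched on by copper sulfate through the metallothionein promoter; potency is read from the fitted curve at half-maximal effect; nearly all actives have a fitted effect of over 50% in size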
Numbers without * were called inactive; ? = inconclusive; . = no result given; [ ] = another dose, or the depositor's remark. Unless noted, calls follow the shape of the dose curve; as a rule, active = well fitted curve in the direction sought with a large enough effect; inconclusive = small, poorly fitted or top-dose-only effect, or another doubt; inactive = no such curve, though single readings can be large; an effect the other way counts as inactive or inconclusive. Unless noted, % is scaled to controls: 0 for no effect and ±100 for the full control effect.

SMILES	RORg inh	ELG1 repair inh	B2AR arrestin	TSHR antagonist	Gal4-VP16 FLuc
Cc1sc2nc(CSc3ccccc3)nc(N3CCC(C(N)=O)CC3)c2c1C	37%	?	0%	-10	-4%
COc1ccc(/C=N/NC(=O)c2nc(-c3ccccc3)cc(-c3ccccc3)n2)cc1	29%	6.5µM*	0%	-15	-4%
Cc1nc(-c2ccccc2)sc1C(=O)NN	13µM*	-27%	-1%	1	11µM*
CC(C)(CSc1ncccn1)NS(=O)(=O)c1ccccc1	-27%	-11%	0%	10	-2%
C=C(C)C(=O)/C=C/C=C/c1ccccc1	-7%	.	.	.	-3%
C[C@@H](C(=O)Nc1ccc2ccccc2c1)[C@H]1C[C@]1(C)[C@H](N)c1ccccc1	2%	.	.	.	19%
Cc1cc(C)nc(N/N=C/c2ccccc2OCc2ccc([N+](=O)[O-])cc2)n1	14µM*	?	0%	-1	?
CCOc1ccccc1NC(=O)Nn1cnnc1	3%	0%	0%	-4	2%
CCCn1c(C)nc2c(NCCN(C)C)nc(C)nc21	-3%	.	.	.	2%
CCn1c2ccccc2c2nnc(SCc3ccc(C(=O)OC)o3)nc21	?	?	0%	34	13µM*
CCOc1ccc(NS(=O)(=O)c2c(C)nc3sccn3c2=O)cc1	?	1%	0%	-13	-10%
CCCN(C1CCS(=O)(=O)C1)S(=O)(=O)c1cc(OC)ccc1OC (stereo not given)	.	23%	0%	-1	.
N#Cc1c(N(CC(=O)O)CC(=O)O)sc(C(=O)O)c1CC(=O)O	-1%	.	.	.	-8%
Cc1cccc(/C=N/NC(=O)c2ccc(F)cc2)n1	7.1µM*	?	0%	8	?
Cc1n(CC(=O)c2ccc(F)cc2)c2ccccc2[n+]1C	19%	-17%	0%	10	4%
CNC(=S)N/N=C/c1c(C)nn(-c2cccc(Cl)c2)c1Cl	2µM*	?	-2%	-10	1.3µM*
Nc1c(-c2ccccc2)c(CN2CCOCC2)nn1-c1ccccc1	-4%	-2%	0%	-3	5%
Cc1ccc(/C=C2\SC(=S)N(CCCC(=O)Nc3ccc(O)cc3)C2=O)cc1	0.05µM*	8%	0%	4	.
CCn1ccnc1CN(C)Cc1cn(-c2ccc(C)cc2)nc1-c1cccc(C)c1	1.6µM*	-4%	3%	10	10µM*
S=C1SCN(Cc2ccccn2)CN1Cc1ccco1	?	-9%	0%	3	-5%
COc1ccc(CNC(=O)N2CCN(c3ccccc3OC)CC2)cc1	-10%	-2%	-1%	-9	-6%
Cc1ccc(NC(=O)c2cnccn2)c(OC(F)F)c1	13%[0.365 µM]	-1%	4%	3	.
Cc1cc(NC(=O)c2ccc(Cl)cc2)n(CCOC(=O)c2ccc(Cl)cc2)n1	?	-14%	0%	7	16µM*
O=C(CCl)N1c2ccccc2CCc2ccccc21	11µM*	?	0%	-11	?
Cc1ccc(C(=O)Nc2cc3ccccc3oc2=O)cc1	1.6µM*	?	0%	4	?
SMILES	RORg inh	ELG1 repair inh	B2AR arrestin	TSHR antagonist	Gal4-VP16 FLuc
Cc1occc1C(=O)N/N=C/C=C/c1ccc(N(C)C)cc1	2.8µM*	?	3%	-17	3.2µM*
O=C1CC2CCCN2C=C1I (stereo not given)	.	0%	0%	-3	.
CCOc1ccc2c(c1)-c1c(ssc1=S)C(C)(C)N2C(=O)CSC1=NCCS1	3.2µM*	-4%	-1%	-32	7%
COc1ccc(N2C(=O)NC3CC2(C)Oc2ccc(Cl)cc23)cc1OC (stereo not given)	29%	-6%	3%	0	-1%
COc1ccc(C(=O)NCC(c2ccco2)N2CCc3ccccc32)c(OC)c1 (stereo not given)	.	?	0%	1	.
CCOc1ccc(NC(=S)Nc2ccc(OCC)cc2)cc1	10µM*	1%	0%	3	-30%
CC(=O)N(C)c1ccc(NS(=O)(=O)c2cc(Cl)ccc2Cl)cc1	-40%	-1%	0%	-6	16%
NC(N)=N/N=C/c1ccc(OCc2ccccc2)cc1	-32%	?	-1%	10	10µM*
O=C(N/N=C/c1cccc([N+](=O)[O-])c1)c1cccc(Br)c1	?	?	0%	-2	15%
Cc1ccccc1C(=O)NC(=S)Nc1ccc(Oc2ccc(Cl)cc2)cc1	3.2µM*	-19%	0%	-15	11µM*
Cc1ccccc1C(=O)NC(=S)NCc1ccccc1	6.3µM*	16%	0%	-9	7.1µM*
CC(C)(C)c1ccc(OC2C(O)COC2/C=C/C#Cc2ccccc2)cc1 (stereo not given)	12%[10 µM]	.	.	.	15%[10 µM]
CCC(=O)NC(=S)Nc1cccc(NC(=O)CC)c1	-21%	-13%	1%	-2	3%
Cc1nc(NC(=O)CSc2nc3cccnc3n2Cc2ccccc2)sc1C	13µM*	?	0%	3	?
C/C(CS(=O)(=O)c1ccccc1)=N\O	8%	-12%	1%	5	-5%[10 µM]
Cc1ccc(-c2cc(-c3ccccc3)nc(N(C)N)n2)cc1	13µM*	-2%	0%	-2	?
CCOC(=O)N1CCC(NC(=O)CSCc2nc(-c3cccc(OC)c3)oc2C)CC1	24%	12µM*	0%	-13	-3%
CCOC(=O)[C@]1(C(NC(=O)OC)c2cccc(C)c2)CCCC1=O (stereo not given in full)	0%[10 µM]	.	.	.	2%[10 µM]
CC1(C)CC(=O)C2=C(C1)Oc1nc3ccccc3cc1C2C(C#N)C#N (stereo not given)	3.2µM*	23µM*	0%	10	?
CCOc1ccccc1Nc1ncnc2ccc(Br)cc12	-8%	0%	0%	-5	-7%
COc1cc(C=O)ccc1OCC(=O)Nc1ccc2c(c1)OCO2	0%	-6%	-1%	-6	-1%
Cc1cccc(NC(=O)COC(=O)c2cccc3c2C(=O)c2ccccc2C3=O)c1C	-39%	21µM*	1%	-3	-15%
O=C(Nc1ccccc1N1CCN(C(=O)c2ccccc2)CC1)c1ccc(Cl)cc1	33%	-25%	0%	-7	-11%
Fc1cccc(NC(=S)NC2CCCCCCC2)c1	3.5µM*	3%	0%	-17	7.1µM*
O=C1/C(=C\c2ccncc2)CCc2ccccc21	.	?	0%	-10	.
CCCCC[C@H](O)/C=C/C=C\C/C=C\CCCCCCC(=O)O	3%	.	.	.	-2%
